Unmarked numbers belong to inactive results. The rule behind the calls is not given here.
Target: Pantothenate synthetase (Mycobacterium tuberculosis (strain ATCC 25618 / H37Rv)) (UniProt P9WIL5)
Assay: Coupled enzyme confirmation of inhibitors against recombinant Mtb PanC (AID 375);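 note: 0% = full reaction with vehicle and 100% = no enzyme background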
Settings: coupled enzyme assay; at 10 µM, hits give high values

Sequence of Pantothenate synthetase (Mycobacterium tuberculosis (strain ATCC 25618 / H37Rv)) (P9WIL5 whole entry, looked up): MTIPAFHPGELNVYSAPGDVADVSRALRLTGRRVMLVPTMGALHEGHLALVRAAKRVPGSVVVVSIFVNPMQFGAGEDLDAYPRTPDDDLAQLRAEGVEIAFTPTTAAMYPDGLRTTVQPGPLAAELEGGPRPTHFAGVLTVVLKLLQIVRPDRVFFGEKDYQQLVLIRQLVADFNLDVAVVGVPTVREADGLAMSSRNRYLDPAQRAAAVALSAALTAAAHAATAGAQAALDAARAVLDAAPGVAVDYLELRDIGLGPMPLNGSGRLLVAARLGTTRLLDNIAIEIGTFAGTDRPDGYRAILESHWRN

Structure (SMILES) | inhibition [%]
Cc1c(C#N)c(N)c(C(=O)c2ccccc2)n1Cc1ccccc1 | 0
O=C(NCc1ccccc1)N[C@@H](Cc1ccccc1)C(=O)O | 1
Cc1nc(/N=C\N(C)C)sc1C(=O)Nc1ccccc1 | 0
Cc1ccc(Cn2nnc3c(=O)[nH]c(C4CCN(S(=O)(=O)c5ccc(F)cc5)CC4)nc32)cc1 | 3
O=C(COC(=O)C12CC3CC(CC(C3)C1)C2)NCc1ccco1 | 0
O=C(CN(CCc1ccccc1)C(=O)CNS(=O)(=O)c1ccccc1)NCC1CCCO1 (stereo unspecified) | 0
Cc1cc(Br)c(S(=O)(=O)n2nnc3ccccc32)cc1C | 2
O=C(COn1nnc2ccc(C(F)(F)F)cc21)Nc1nnc(-c2ccccc2)o1 | 0
CCCCn1c(CN2CCN(c3ccc(F)cc3)CC2)nc2c1c(=O)n(C)c(=O)n2C | 2
Cc1ccc2[nH]c3c(c2c1)CCc1cn[nH]c1-3 | 0
CC1CCN(S(=O)(=O)c2ccc3[nH]cc(C(=O)NCCN4CCOCC4)c(=O)c3c2)CC1 | 0
CCSC1(SCC)N=C(N)C2(C#N)C(c3ccccc3)NC(C)=C(C)C12C#N (stereo unspecified) | 0
O=C1CCCN1CCCNc1ncnc2c1[nH]c1ccc(Cl)cc12 | 9
CCOCCCNC(=O)C(c1ccccc1)N(Cc1ccc2c(c1)OCO2)C(=O)CNC(C)=O (stereo unspecified) | 1
CCN(CC)c1ccc(NC(=O)c2nc3nc(C)cc(C(F)F)n3n2)cc1 | 0
CCOc1ccc(N2CC(C(=O)Nc3ccc(F)cc3F)CC2=O)cc1 (stereo unspecified) | 6
